# Data from PubChem BioAssay (NCATS).
# Values joined by “and” are separate entries in the source; they are usually repeats but may differ in a detail not shown here. Identical values can stand only once. Inconclusive results are not listed. Entries that show only a call come without a potency. Active and inactive are the calls of the source. Unless noted, calls follow the shape of the full dose curve.
# Experiments:
# [1] = qHTS for Inhibitors of the Functional Ribonucleoprotein Complex (vRNP) of Lassa (LASV) Arenavirus: LASV Primary Screen - GLuc reporter signal (AID 1347082; calls by dose curve; tested in HEK293 reporter line; also: nearly all actives have a fitted effect of over 60% in size; also: potency is read from the fitted curve at half-maximal effect)
# [2] = molecular target: Nucleoprotein (Lymphocytic choriomeningitis virus (strain Armstrong)) (UniProt P09992); test: qHTS for Inhibitors of the Functional Ribonucleoprotein Complex (vRNP) of Lymphocytic Choriomeningitis Arenaviruses (LCMV): LCMV Primary Screen - GLuc reporter signal (AID 1347086); also: nearly all actives have a fitted effect of over 70% in size; also: potency is read from the fitted curve at half-maximal effect
# [3] = Validation screen for inhibitors of Lassa infection (AID 463096); also: potency is read from the fitted curve at half-maximal effect
# [4] = Inducers of the Endoplasmic Reticulum Stress Response (ERSR) in human glioma: Validation (AID 504836; active = well fitted curve in the direction sought with a large enough effect; an effect the other way counts as inactive or inconclusive)
# How it was run: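 Stably transfected U87-MG glioma cells carrying a GRP78-based luciferase sensor; 16 h compound incubation. Luminescence end-point read 10 min after Bright-Glo addition at room temperature.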
# [5] = qHTS for Inhibitors of the Functional Ribonucleoprotein Complex (vRNP) of Lymphocytic Choriomeningitis Arenaviruses (LCMV): Viability assay - alamar blue signal for LCMV Primary Screen (AID 1347085; calls by dose curve; tested in HEK293 reporter line; also: nearly all actives have a fitted effect of over 80% in size; also: potency is read from the fitted curve at half-maximal effect)
# [6] = Primary qHTS to identify inhibitors of SARS-CoV-2 cell entry (AID 1645846); conditions: activity change, negative = inhibition: at 57.1 µM (top of the series) unless noted; also: nearly all actives have a fitted effect of over 45% in size; also: potency is read from the fitted curve at half-maximal effect
# How it was run: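 Inhibition of spike-mediated entry was scored in human ACE2-transfected Expi293F cells. Particles were MLV-pseudotyped with Wuhan-Hu-1 S carrying a 19-aa C-terminal deletion; signal was luciferase after two days, scaled between spike PP and fusion-protein-free PP.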
# [7] = qHTS Assay for Lipid Storage Modulators (AID 1519); conditions: Drosophila S3 cells, BODIPY lipid droplet/cell ratio, laser cytometry, cells loaded with oleic acid
# How it was run: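 Cells seeded at 5,000 per well were treated with compounds over a concentration series and loaded with oleic acid (400 uM, as added). Lipid droplet fluorescence (488 nm excitation, 500-530 nm channel) was read by laser-scanning cytometry and normalized to 20 uM Triacsin C.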
# [8] = molecular target: Alpha-galactosidase (Coffea arabica) (UniProt Q42656); test: Counterscreen for Glucocerebrosidase Inhibitors: qHTS Assay for Coffee Bean alpha-Galactosidase at pH 4.5 (AID 957; active = well fitted curve in the direction sought with a large enough effect; an effect the other way counts as inactive or inconclusive)
# How it was run: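 AC50 values derive from Hill-equation modeling of concentration-response data, normalized to no-enzyme and full-activity controls. The pH 4.5 citrate assay used 2 nM coffee bean enzyme and 80 uM fluorogenic substrate for 20 min.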
# [9] = molecular target: Alpha-galactosidase (Coffea arabica) (UniProt Q42656); test: Counterscreen for Glucocerebrosidase Inhibitors: qHTS Assay for Coffee Bean alpha-Galactosidase at pH 5.9 (AID 998; active = well fitted curve in the direction sought with a large enough effect; an effect the other way counts as inactive or inconclusive)
# How it was run: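 Green coffee bean enzyme (2 nM) with 4-methylumbelliferyl alpha-D-galactopyranoside (80 uM) in 50 mM citric acid, 0.005% Tween-20, pH 5.9, 20 min at room temperature; compounds 0.7 nM–77 uM. Stopped at pH 10, fluorescence Ex365/Em440; Hill-fit AC50.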
# [10] = Cytotoxicity counterscreen for inhibitors of SARS-CoV-2 cell entry (AID 1645845); also: nearly all actives have a fitted effect of over 50% in size
# How it was run: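 HEK293-ACE2 cells (Expi293F stably expressing human ACE2) seeded overnight, then compound for 1 h plus 48 h at 37C. Viability as ATP content by luminescence; normalized to wells with cells and media-only wells.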
# [11] = Confirmatory qHTS for VERO E6 Cytotoxicity Assay: Counterscreen for SARS-CoV-2 CPE Assay (AID 1508605); also: potency is read from the fitted curve at half-maximal effect; nearly all actives have a fitted effect of over 60% in size
# Nucleoprotein (Lymphocytic choriomeningitis virus (strain Armstrong)), sequence (P09992 whole entry, looked up): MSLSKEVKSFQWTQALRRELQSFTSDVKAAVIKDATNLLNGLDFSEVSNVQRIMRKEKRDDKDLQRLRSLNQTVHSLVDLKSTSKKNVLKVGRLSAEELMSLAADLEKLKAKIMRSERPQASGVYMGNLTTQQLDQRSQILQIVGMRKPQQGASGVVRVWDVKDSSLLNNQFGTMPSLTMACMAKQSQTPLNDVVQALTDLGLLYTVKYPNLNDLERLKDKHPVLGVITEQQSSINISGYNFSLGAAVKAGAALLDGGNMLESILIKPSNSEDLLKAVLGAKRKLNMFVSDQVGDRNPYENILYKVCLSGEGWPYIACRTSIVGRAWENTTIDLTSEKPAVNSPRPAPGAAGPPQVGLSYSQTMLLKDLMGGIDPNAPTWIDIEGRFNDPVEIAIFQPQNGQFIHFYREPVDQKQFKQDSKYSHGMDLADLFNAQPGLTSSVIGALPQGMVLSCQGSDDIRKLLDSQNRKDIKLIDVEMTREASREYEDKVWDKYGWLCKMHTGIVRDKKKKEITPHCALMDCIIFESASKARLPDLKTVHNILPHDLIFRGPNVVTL
# Alpha-galactosidase (Coffea arabica), sequence (Q42656 whole entry, looked up): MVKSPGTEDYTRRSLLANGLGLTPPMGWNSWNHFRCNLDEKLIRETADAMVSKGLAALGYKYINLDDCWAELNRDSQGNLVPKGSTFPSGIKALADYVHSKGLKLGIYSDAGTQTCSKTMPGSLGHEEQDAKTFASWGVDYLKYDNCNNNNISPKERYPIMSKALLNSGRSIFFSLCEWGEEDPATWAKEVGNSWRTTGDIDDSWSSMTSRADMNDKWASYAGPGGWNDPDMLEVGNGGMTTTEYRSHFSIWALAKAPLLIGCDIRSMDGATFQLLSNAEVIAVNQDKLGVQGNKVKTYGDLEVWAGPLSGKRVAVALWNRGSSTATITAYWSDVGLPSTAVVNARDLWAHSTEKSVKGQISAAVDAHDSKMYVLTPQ
smiles,measurement,setting,value
FC(F)(F)c1ccc(C=Cc2nc(COc3ccc(CCCCn4ccnn4)cc3)co2)cc1,Potency,[1],0.0432 µM (active)
same,Potency,[2],0.0217 µM (active)
CCCCCC(O)c1cccc(OCc2ccc3ccccc3n2)c1 (centres undefined),Potency,[3],inactive
same,outcome,[4],inactive
same,Potency,[1],inactive
same,Potency,[5],inactive
same,Potency,[2],inactive
CC1(C)Oc2cc3oc(-c4cc(O)cc(O)c4)cc3cc2CC1O (centres undefined),Potency,[1],inactive
same,Potency,[2],inactive
C=C1C(=CC=C2CCC[C@]3(C)[C@@H]([C@H](C)CCCC(C)(C)O)CC[C@@H]23)C[C@@H](O)C[C@@H]1O,Potency,[1],inactive
same,Potency,[2],inactive
CCOC(=O)N1CCN([N+]([O-])=NOc2ccc([N+](=O)[O-])cc2[N+](=O)[O-])CC1,Potency,[1],inactive
same,Potency,[2],inactive
CN(C)CC[C@H](CSc1ccccc1)Nc1ccc(S(=O)(=O)NC(=O)c2ccc(N3CCN(Cc4ccccc4-c4ccc(Cl)cc4)CC3)cc2)cc1[N+](=O)[O-],Potency,[1],inactive
same,Potency,[5],inactive
same,Potency,[2],inactive
same,"activity change, negative = inhibition",[6],1.37%
COc1cc(C=CC(=O)O)ccc1O,Potency,[1],inactive
same,Potency,[2],inactive
CC(C)NC[C@@H](O)c1ccc(O)c(O)c1,outcome,[4],inactive
same,Potency,[1],inactive
same,Potency,[5],inactive
same,Potency,[2],inactive
CCC(C)SSc1ncc[nH]1 (centres undefined),Potency,[1],inactive
same,Potency,[2],inactive
COc1ccc(-c2cc(=O)c3c(O)c(OC)c(OC)cc3o2)cc1O,Potency,[1],inactive
same,Potency,[2],inactive
COc1cc2c(c(OC)c1OC)-c1ccc(OC)c(=O)cc1C(N)CC2 (centres undefined),Potency,[1],inactive
same,Potency,[2],0.178 µM (active)
CC1=CC(O)C(O)C2(C)C1CC1OC(=O)C(O)C3C(C)C(O)C4(O)OCC13C42 (centres undefined),Potency,[1],inactive
same,Potency,[2],inactive
O=C1OC(=O)C2C3CCC(O3)C12 (centres undefined),"activity change, negative = inhibition",[7]; at 57.5 µM (top of the series),0.66% (inactive) and -7.44% (inactive)
same,max response,[7]; measured here: cell count channel max response,-1.46% and -29.7%
same,max response,[7]; measured here: lipid channel max response,1.23% and -36.1%
same,Potency,[3],inactive
same,outcome,[4],inactive
same,Potency,[1],inactive
same,Potency,[5],12.6 µM (active)
OCc1ccc(-c2nn(Cc3ccccc3)c3ccccc23)o1,outcome,[8],inactive
same,outcome,[9],inactive
same,Potency,[3],4.47 µM (active)
same,outcome,[4],inactive
same,Potency,[1],inactive
same,Potency,[5],inactive
same,Potency,[2],inactive
same,"activity change, negative = inhibition",[6],-87.6%
NC(=Nc1ccccc1)NC(=O)c1nc(Cl)c(N)nc1N,outcome,[8],inactive
same,outcome,[9],inactive
same,Potency,[1],inactive
same,Potency,[5],inactive
same,Potency,[2],inactive
Nc1nc(NCCNc2ncc(-n3ccnc3)c(-c3ccc(Cl)cc3Cl)n2)ccc1[N+](=O)[O-],Potency,[1],inactive
same,Potency,[5],15.3 µM (active)
same,Potency,[10],inactive
same,"activity change, negative = inhibition",[6],-29.7%
O=C1CSC(=O)N1C(CCc1ccncc1)COc1ccc(-c2cccc([N+](=O)[O-])c2)cc1 (centres undefined),Potency,[1],17.2 µM (active)
same,Potency,[2],7.69 µM (active)
COc1ccc(CN2CCc3cc(OC)c(OC)cc3C2)cc1O,Potency,[1],inactive
same,Potency,[2],inactive
COc1cc(OC)c2c(c1Cl)O[C@@]1(C2=O)[C@H](C)CC(=O)C[C@@H]1OC,Potency,[1],inactive
same,Potency,[2],inactive
Nc1ncnc2c1nc(Br)n2C1OC2COP(=O)(O)O[C@@H]2C1O (some centres undefined),outcome,[4],inactive
same,Potency,[1],inactive
same,Potency,[5],inactive
same,Potency,[2],inactive
CC(N)(Cc1ccc(O)c(O)c1)C(=O)O (centres undefined),Potency,[3],inactive
same,outcome,[4],inactive
same,Potency,[1],inactive
same,Potency,[5],inactive
same,Potency,[2],inactive
Nc1nc(Cl)nc2c1ncn2[C@@H]1O[C@H](COP(=O)(O)OP(=O)(O)OP(=O)(O)O)[C@@H](O)[C@H]1O,outcome,[4],inactive
same,Potency,[1],inactive
same,Potency,[5],inactive
same,Potency,[2],inactive
CN1CCc2c(n(Cc3ccc(C(=O)NO)cc3)c3ccccc23)C1,Potency,[1],inactive
same,Potency,[2],inactive
N#CC(c1ccnc(NCCc2cccnc2)n1)c1nc2ccccc2s1 (centres undefined),Potency,[1],inactive
same,Potency,[5],15.3 µM (active)
same,Potency,[10],inactive
same,Potency,[6],inactive
CNC(=O)[C@H](CC1=CN=C2C=CCC=C12)NC(=O)[C@@H](CC(=O)NO)CC(C)C,Potency,[1],15.3 µM (active)
same,Potency,[2],3.43 µM (active)
COc1c2ccoc2c(OCC=C(C)C)c2oc(=O)ccc12,Potency,[1],inactive
same,Potency,[2],inactive
O=c1[nH]c(=O)n([C@H]2C[C@@H](O)[C@@H](CO)O2)cc1C(F)(F)F,Potency,[1],inactive
same,Potency,[2],inactive
COc1ccc(NC(=O)/C=C/c2ccc(Cl)cc2)cc1,Potency,[1],inactive
same,Potency,[2],inactive
C[C@]12CC[C@@H]3c4ccc(O)cc4CC[C@H]3[C@H]1[C@@H](O)[C@@H](O)[C@H]2O,Potency,[1],inactive
same,Potency,[5],inactive
same,Potency,[2],inactive
same,Potency,[6],inactive
CCCC(=O)NCCc1c2n(c3ccc(OC)cc13)CCCc1ccccc1-2,outcome,[8],inactive
same,outcome,[9],inactive
same,Potency,[3],inactive
same,outcome,[4],inactive
same,Potency,[1],inactive
same,Potency,[5],inactive
C[C@H](NC(=O)c1sccc1OCc1ccc(Cl)cc1)c1ccccc1,Potency,[1],inactive
same,Potency,[5],inactive
same,Potency,[10],inactive
Nc1ncnc2c1c(-c1cccc(OCc3ccccc3)c1)cn2C1CC(CN2CCCC2)C1 (centres undefined),Potency,[1],inactive
same,Potency,[5],27.3 µM (active)
same,Potency,[11],12.6 µM (active)
same,Potency,[6],14.1 µM (active)
C[C@H]1C/C=C/[C@@H]2[C@@H]3O[C@]3(C)[C@@H](C)[C@H]3[C@H](Cc4ccccc4)NC(=O)[C@]32OC(=O)O/C=C/[C@](C)(O)C1=O,Potency,[1],inactive
same,Potency,[2],inactive
CCC[C@H]1NC(=O)[C@H](C)N(C)C(=O)C(C)(C)C(=O)C(C)NC(=O)[C@H](Cc2ccc(OC)cc2)N(C)C(=O)[C@H](C(C)C)N(C)C(=O)CNC(=O)[C@H](CC(C)C)N(C)C(=O)CNC(=O)[C@H]([C@@H](C)CC)OC(=O)[C@H]1C (some centres undefined),Potency,[1],inactive
same,Potency,[2],inactive
CC(C)(C)NC(=O)Nc1cccc(Nc2ncc(F)c(NC(C)(C)CO)n2)c1,Potency,[1],inactive
same,Potency,[2],inactive
CN1CCCN(C(=O)c2cccc(-c3ccc(C=C4C(=O)Nc5ccc(Cl)cc54)o3)c2)CC1,Potency,[1],inactive
same,Potency,[2],inactive
O=C(O)Cc1ccc(O)c(O)c1,outcome,[8],inactive
same,outcome,[9],inactive
same,outcome,[4],inactive
same,Potency,[1],inactive
same,Potency,[5],inactive
same,Potency,[2],inactive
